Experimental findings from PubChem BioAssay (NCI) are described below.

This is part of a sample that, as a whole, favours compounds with a hit. Of some 83,000 tested, about 20% had one in any assay.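 Note: values are percent growth. 100 is the growth of untreated cells, values between 100 and 0 indicate rising inhibition; between -100 and 0 indicates cell death.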 Unmarked numbers belong to inactive results. Calls of active or inactive are those of the source. The calls were made as follows: active = growth percent below 10; inactive = the rest.

Holding throughout (assay): NCI-60 one-dose screen, 48 h (100 = growth as untreated, 0 = no growth, -100 = all killed)
Holding throughout (settings): 10 µM unless noted

The test system of experiment [1] is SN12C renal.
Experiment [2] concerns UO-31 renal.
The subject of experiment [3] is TK-10 renal.
In experiment [4] the test system is ACHN renal.
The subject of experiment [5] is CAKI-1 renal.
Experiment [6] deals with A498 renal.
For experiment [7], the system named is CCRF-CEM leukemia.
The subject of experiment [8] is MOLT-4 leukemia.
Experiment [9] has as its system SR leukemia.

Take `COc1ccc(Cn2c(Br)c3c(c2Br)-c2nc(NC(=O)c4ccc(OC)cc4)sc2CC3)cc1`: the growth is 85.1% in experiment [1]; 44.9% in [2]; 89.4% in experiment [3]; 51.8% in experiment [4]; 76.2% in experiment [5]; 65.9% in [6]. Besides, the values for the growth in experiment [7], in [8] and in experiment [9] were 85.3%, 94.7% and 67.4%, respectively.

For `COc1cc2cc3c(=O)n4c(cc5cc(OC)ncc54)c(=O)n3c2cn1`, the growth in [1] is 98.6%; in experiment [2] it was 88.8%; in [3], 107%; in experiment [4] it was 110%; in [5] it was 98.4%; in experiment [6], 104%. For the same compound, the growth was 91.9% in experiment [7], 99.2% in experiment [8] and 98% in experiment [9].

In the case of `Cc1ccc(C(=O)c2oc3ccc4c(C)cc(=O)oc4c3c2C)cc1`, the growth in [1] is 30.5%; in experiment [2], 9.48% (active); in experiment [3] it was 27.2%; in experiment [4], 32.9%; in [5], 15.2%; in experiment [6] it was 32.3%. In addition, the growth was 17.1% in experiment [7], 7.13% (active) in experiment [8] and 12.7% in experiment [9].

Regarding `COC(=O)C1(C)COP(=O)(Nc2ccc(OC)cc2)OC1` (configuration not stated), the growth is 102% in [1]; 82.7% in [2]; 108% in experiment [3]; 104% in [4]; 99.2% in [5]; 101% in [6]. Moreover, the growth was 102% in [7], 99.2% in experiment [8] and 93.2% in experiment [9].

Regarding `CCOc1cc(Cl)c(C(C)NC(=O)c2cccc(OC)c2)cc1OCC` (configuration not stated), the growth in experiment [1] is -23.3% (active); in [2], -92.5% (active); in experiment [3] it was -62.4% (active); in [4], -73.3% (active); in experiment [5] it was -39.1% (active); in experiment [6], 26.2%. Besides, the figures for the growth in [7], in experiment [8] and in [9] were -24.5% (active), -10.2% (active) and -19.1% (active), respectively.

With `CCOC(=O)c1c(Cl)c2c(n1Cc1ccccc1)-c1oncc1CCC2`, the growth was 63.9% in [1]; 72.4% in experiment [2]; 98.9% in experiment [3]; 65.8% in [4]; 59.5% in [5]; 56.9% in experiment [6]. Also, the growth in [7] was 59.7%; in experiment [8], 52.6%; in experiment [9], 0.79% (active).

With `COc1ccccc1N1CCN(C(CNS(=O)(=O)c2ccc(Cl)cc2)c2cccnc2)CC1` (configuration not stated), the growth was 90.8% in experiment [1]; 111% in experiment [2]; 111% in [3]; 103% in [4]; 104% in experiment [5]; 56.7% in experiment [6]. For the same compound, the growth in experiment [7] is 55.5%; in experiment [8], 46.7%; in experiment [9], 49.5%.

As to `FC(F)(F)c1cccc(CNC2CCN(CCc3ccccc3)CC2)c1`, the growth in experiment [1] is 85.4%; in experiment [2], 56.3%; in experiment [3], 79.8%; in [4] it was 90.7%; in experiment [5] it was 60.2%; in [6], 60.4%. Further, the growth in [7] is 13.2%; in experiment [8], 54.3%; in experiment [9] it was 29.3%.

For `O=C(Nc1ccccc1O)c1ccc(-c2ccc(Cl)cc2Cl)o1`, the growth in [1] is 89.8%; in experiment [2], 74%; in experiment [3], 102%; in experiment [4], 102%; in experiment [5], 78.7%; in [6], 86.4%. Besides, the values for the growth in [7], in experiment [8] and in experiment [9] were 75.1%, 65.6% and 48.7%, respectively.

As to `COc1cc(-c2c3c(cn2S(=O)(=O)c2ccccc2)-c2nc(N)sc2CC3)cc(OC)c1OC`, the growth in experiment [1] was 54.1%; in experiment [2], 30.5%; in experiment [3] it was 53.4%; in [4], 49.9%; in experiment [5], 34.2%; in experiment [6], 21.1%. The growth in [7] is 7.05% (active); in [8], 23.5%; in experiment [9], 9.55% (active).

`COc1ccc(-c2nsc3c2NC(=O)CC3c2ccc3c(c2)OCCO3)cc1` (configuration not stated): the growth is 44.4% in experiment [1]; 53.6% in experiment [2]; 43.4% in experiment [3]; 46% in experiment [4]; 38.6% in experiment [5]; 19% in experiment [6]. Further, the values for the growth in experiment [7], in [8] and in experiment [9] were 14%, 28.3% and 28.9%, respectively.

In the case of `COc1ccc(CN2CCCC(C(=O)c3ccc(C(F)(F)F)cc3)C2)c(O)c1` (configuration not stated), the growth in experiment [1] was 31.8%; in experiment [2], 26.4%; in [3] it was 34.6%; in experiment [4] it was 38%; in [5], 32.6%; in experiment [6] it was 15.2%. Further, the growth in experiment [7] is 8.95% (active); in experiment [8], 13.6%; in experiment [9], 3.77% (active).

For `COc1cc(C(=O)O/N=C(\N)Cc2cccc3ccccc23)cc(OC)c1OC`, the growth in experiment [1] is 63%; in [2], -44.3% (active); in experiment [3], -43.8% (active); in experiment [4], 42.9%; in [5], 22.9%; in experiment [6], 44.6%. In addition, the values for the growth in [7], in experiment [8] and in [9] were -5.01% (active), 1.56% (active) and -30.4% (active), respectively.
